Measured values published in PubChem BioAssay (NCATS).
Results filed as inconclusive are left out. Where a call stands in place of a potency, no number is given. Activity calls are given as the source filed them. Calls follow the shape of the dose curve; as a rule, active = well fitted curve in the direction sought with a large enough effect; inconclusive = small, poorly fitted or top-dose-only effect, or another doubt; inactive = no such curve, though single readings can be large; an effect the other way counts as inactive or inconclusive.

Legend:
[1] = qHTS assay to identify small molecule inhibitors of chordoma cells - UCH-1 (AID 1259355); also: nearly all actives have a fitted effect of over 55% in size
How it was run: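 Seed 800 cells per well; incubate overnight at 37 C, 5% CO2. Add test compounds (15 concentrations), then the auranofin–topoisomerase-agent combination. Incubate 48hr, add CellTiter-Glo, wait 30min, read luminescence.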

[2] = qHTS assay to identify small molecule inhibitors of chordoma cells - UCH-2 (AID 1259356); also: series mostly up to about 46 µM
[3] = P-glycoprotein substrates identified in KB-8-5-11 adenocarcinoma cell line, qHTS therapeutic library screen (AID 1346987); conditions: outcome: dose series up to 44.5 µM unless noted; also: nearly all actives have a fitted effect of over 65% in size; also: potency is read from the fitted curve at half-maximal effect
How it was run: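 KB-8-5-11, a colchicine-selected P-gp-overexpressing KB-3-1 subline, was grown without colchicine for the assay. Cells were seeded at 500 cells/well, dosed in concentration-response and incubated 72 h at 37 degree C, 5% CO2. Viability was read by CellTiter-Glo luminescence.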

Row | SMILES | Potency [1] | Potency [2] | Potency [3]
1 | Cc1cc2nc3c(=O)[nH]c(=O)nc-3n(C[C@H](O)[C@H](O)[C@H](O)COP(=O)(O)OP(=O)(O)OC[C@H]3O[C@@H](n4cnc5c(N)ncnc54)[C@H](O)[C@@H]3O)c2cc1C | inactive | inactive | inactive
2 | CCCCO | inactive | inactive | inactive
3 | NC(=O)OCC(O)COc1ccc(Cl)cc1 (configuration not stated) | inactive | inactive | inactive
4 | O=C(NNCS(=O)(=O)O)c1ccncc1 | inactive | inactive | inactive
5 | Oc1ccc(Cl)c2c1CCC2 | inactive | inactive | inactive
6 | CO/N=C(/C(=O)N[C@@H]1C(=O)N2C(C(=O)O)=C(COC(N)=O)CS[C@H]12)c1ccco1 | inactive | inactive | inactive
7 | CCOc1ccc(S(=O)(=O)O)c2cccnc12 | inactive | inactive | inactive
8 | Cc1cc(O)c2c(c1)O[C@@]1(C)CC[C@H]3C(C)(C)CCCC34CO[C@@H]2[C@H]41 (some centres not stated) | inactive | inactive | inactive
9 | CCN(CC)C(=O)c1cccnc1 | inactive | inactive | inactive
10 | CS(=O)(=O)OCC(O)C(O)COS(C)(=O)=O (configuration not stated) | inactive | inactive | inactive
11 | Cn1c(=O)c2c(ncn2CCOC(=O)C(C)(C)Oc2ccc(Cl)cc2)n(C)c1=O | inactive | inactive | 18.4 µM (active)
12 | O=P(O)(O)OC[C@H]1O[C@](O)(COP(=O)(O)O)[C@@H](O)[C@@H]1O | inactive | inactive | inactive
13 | CN1CCc2c(c3ccccc3n2Cc2ccccc2)C1 | inactive | inactive | inactive
14 | OCCCNc1ccccc1 | inactive | inactive | inactive
